Data on 12 compounds can be found in ChEMBL document CHEMBL3433997, “St. Jude Leishmania screening dataset” (2016).

What all share (type): functional
The target of test [1] is Solute carrier family 2, facilitated glucose transporter member 1 (Homo sapiens) (UniProt P11166). As to the kind of experiment: ST_JUDE_LEISH: Cytotoxicity at 2uM final concentration against transgenic Leishmania Mexicana promastigotes LmGLUT1 that are glucose transport deficient and complemented with the human glucose transporter GLUT1. Activity is measured by DNA content using SYBR green in vitro.

The target of test [2] is Hexose transporter 1 (Plasmodium falciparum) (UniProt O97467). As to the kind of experiment: ST_JUDE_LEISH: Cytotoxicity at 2uM final concentration against transgenic Leishmania Mexicana promastigotes LmPfHT that are glucose transport deficient and complemented with the Plasmodium falciparum hexose transporter. Activity is measured by DNA content using SYBR green in vitro.

Test [3] addresses Glucose transporter (Leishmania mexicana) (UniProt O61059). As to the kind of experiment: ST_JUDE_LEISH: Cytotoxicity at 2uM final concentration against transgenic Leishmania Mexicana promastigotes LmGT2 that are glucose transport deficient and complemented with the L. Mexicana glucose transporter 2. Activity is measured by DNA content using SYBR green in vitro.

The structures appear in SMILES notation.

Solute carrier family 2, facilitated glucose transporter member 1 (Homo sapiens), sequence (P11166 whole entry): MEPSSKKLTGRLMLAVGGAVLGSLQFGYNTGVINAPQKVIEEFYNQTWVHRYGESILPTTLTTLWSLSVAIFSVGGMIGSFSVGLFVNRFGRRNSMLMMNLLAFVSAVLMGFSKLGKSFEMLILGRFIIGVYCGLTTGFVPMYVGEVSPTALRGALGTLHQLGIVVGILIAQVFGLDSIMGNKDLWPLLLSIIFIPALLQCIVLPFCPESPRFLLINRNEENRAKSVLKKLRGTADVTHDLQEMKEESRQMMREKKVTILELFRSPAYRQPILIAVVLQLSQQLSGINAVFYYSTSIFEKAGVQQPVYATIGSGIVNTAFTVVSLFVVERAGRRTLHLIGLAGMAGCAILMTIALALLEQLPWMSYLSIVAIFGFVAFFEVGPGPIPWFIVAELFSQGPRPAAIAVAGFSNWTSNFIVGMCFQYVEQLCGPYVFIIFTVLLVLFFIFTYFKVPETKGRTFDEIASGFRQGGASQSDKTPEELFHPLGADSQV

A word on the inhibition: it is the drop in the measured response relative to a control, in per cent. Regarding `CCCCN1CCCN(Cc2cccc(NC(=O)c3ccc(-c4ccccc4)cc3)c2)CC1`, the inhibition in test [1] is 1.16%; in test [2], -2.15%; in test [3] it was -1.31%.

On to `NC(=O)c1ccccc1OCC(=O)Nc1cccc(-c2cccc(-c3nc4ccccc4[nH]3)c2)c1`, for which the inhibition in test [1] was 0.34%; in test [2], 1.07%; in test [3], -4.32%.

As for `CCCCCCN1CCN(Cc2cccc(NC(=O)c3cc4ccccc4s3)c2)CC1`, the inhibition in test [1] worked out at 2.76%; in test [2] it was 2.43%; in test [3], 2.42%.

Turning to `O=[N+]([O-])c1cccc(NC(=S)N2CCCN(Cc3ccc(F)cc3F)CC2)c1`, the inhibition in test [1] was found to be 0.91%; in test [2], 1%; in test [3], 0.66%.

With `CN(C)CCCOc1cccc(CCNCc2cccc(Oc3ccc(Cl)cc3)c2)c1`, the inhibition in test [1] stood at 2.64%; in test [2], 2.34%; in test [3] it was 0%.

As for `O=C(CCCCCNC(=O)c1ccc(O)c(-c2ccc(Cl)c(Cl)c2)c1)NC1CCCCCC1`, the inhibition in test [1] was 4.53%; in test [2], 3.51%; in test [3], 4.8%.

Turning to `Cc1cc(N)cc2nc(-c3ccc(N)cc3)[nH]c12`, the inhibition in test [1] was found to be 3.09%; in test [2], 2.43%; in test [3], 1.68%.

As for `Cc1nc(-c2nc(NCc3ccncc3)ncc2-c2ccsc2)sc1C`, the inhibition was -1.32% in test [1], -0.89% in test [2] and 0.31% in test [3].

For `CCOc1ccc(-c2nonc2NC(=O)c2ccccc2F)cc1OCC`, the inhibition is -0.17% in test [1], 1% in test [2] and 1.47% in test [3].

Turning to `COc1cc2c(cc1OC)-c1cc(=Nc3c(C)cc(C)cc3C)n(C)c(=O)n1CC2`, the inhibition in test [1] amounted to 0.22%; in test [2] it was 2.72%; in test [3], 0.49%.

As for `O=C(NCCN1CCC(c2ccncc2)CC1)c1cccc(Nc2nccc(Nc3ccc(Oc4ccccc4)cc3)n2)c1`, the inhibition was -0.12% in test [1], -0.29% in test [2] and -0.06% in test [3].

As to `CCc1ccc(C2CCN(CCCCNC(=O)c3ccc(NC(=O)c4ccc(Cl)cc4)cc3)CC2)c(OCC(=O)OC)c1`, the inhibition in test [1] is -0.04%; in test [2], 1.79%; in test [3], 1.25%.
